cardiac RTF act = cardiac RTF calcium sensitization; activation, % at 7.2 µM; IANBD-labeled TnC RTF fluorescence at EC20 calcium; 0% EC20 calcium, 100% full calcium; actives 0.24% (n = 340,000);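 active = activation above the mean over all tested compounds plus 3 SD, cut at about 30% in these data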;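 note: rise in fluorescence read as greater calcium sensitivity of cardiac thin filaments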
CRFR2-BP ag = agonists of human CRF-binding protein/CRF-R2 receptor complex | actives 0.46% (n = 350,000) | AID 588473 | HEK293 CRF-R2/CRF-BP, calcium dye fluorescence (FLIPR); percent of saturating CRF peptide response | activation, % at 13.2 µM;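 active = activation of at least 50%, plus an integration ratio under a set limit after plate pattern correction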;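 note: plate controls were neutral control wells without compound for no effect and CRF at EC100 for full effect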
Cardiac RTF inh = cardiac RTF calcium desensitization | P19429+P45379 | IANBD-labeled cardiac RTF, Ca2+ fluorescence | inhibition, % at 7.15 µM | actives 0.12% (n = 340,000) | AID 493244;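 active = inhibition above the mean inhibition of all tested compounds plus 3 SD, cut at about 17% in these data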;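 note: assay run at fixed EC70 calcium of 1.6 mM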
ANO1 activ = activators or potentiators of mouse TMEM16A chloride channel; actives 0.3% (n = 340,000); Q8BHY3; B-score at 10 µM; HEK293 TMEM16A/YFP-H148Q/I152L, iodide quench fluorescence; stronger effect = lower value;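 active = fluorescence-ratio B-score plate-corrected deviation score at least 3 library SD below zero, with starting fluorescence score within 5 deviations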;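 note: channel opened by trigger with iodide after compound preincubation; score built on the fluorescence ratio of max minus min over baseline; more negative score means more quench and so TMEM16A activation or potentiation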
Target sequence (Q8BHY3 whole entry, looked up): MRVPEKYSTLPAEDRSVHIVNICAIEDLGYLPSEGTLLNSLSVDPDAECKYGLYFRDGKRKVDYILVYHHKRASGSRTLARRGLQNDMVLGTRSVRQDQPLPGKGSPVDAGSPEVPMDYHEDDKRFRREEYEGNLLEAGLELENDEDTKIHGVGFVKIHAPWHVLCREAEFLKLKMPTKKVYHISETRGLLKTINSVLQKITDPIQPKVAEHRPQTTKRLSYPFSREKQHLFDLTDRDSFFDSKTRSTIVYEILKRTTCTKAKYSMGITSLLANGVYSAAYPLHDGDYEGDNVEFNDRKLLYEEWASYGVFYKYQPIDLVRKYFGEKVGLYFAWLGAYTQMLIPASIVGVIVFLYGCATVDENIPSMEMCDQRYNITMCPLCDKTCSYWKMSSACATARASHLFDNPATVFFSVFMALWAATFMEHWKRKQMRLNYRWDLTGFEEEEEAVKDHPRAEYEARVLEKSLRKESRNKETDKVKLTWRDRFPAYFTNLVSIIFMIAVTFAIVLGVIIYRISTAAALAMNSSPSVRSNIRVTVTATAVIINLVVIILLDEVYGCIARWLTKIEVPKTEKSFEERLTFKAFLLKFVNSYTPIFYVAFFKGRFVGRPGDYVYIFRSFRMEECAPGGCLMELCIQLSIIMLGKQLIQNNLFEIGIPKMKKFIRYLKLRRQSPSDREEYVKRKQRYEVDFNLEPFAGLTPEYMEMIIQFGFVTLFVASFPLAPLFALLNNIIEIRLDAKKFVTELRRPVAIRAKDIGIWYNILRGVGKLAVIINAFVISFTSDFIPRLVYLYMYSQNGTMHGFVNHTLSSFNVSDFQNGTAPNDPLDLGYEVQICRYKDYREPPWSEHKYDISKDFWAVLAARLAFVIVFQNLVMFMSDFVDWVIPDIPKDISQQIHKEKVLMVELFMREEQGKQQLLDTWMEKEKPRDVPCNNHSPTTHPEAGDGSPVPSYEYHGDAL
TMEM16A inh = blocks the mouse calcium-activated chloride channel TMEM16A | HEK293 TMEM16A/YFP iodide influx fluorescence, ionomycin | normalized B-score (activity score, 25-100; higher = stronger inhibition) at 10 µM | actives 1.2% (n = 310,000);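 active = ratio plate-corrected score three or more library SD toward inhibition, starting fluorescence score within five deviations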;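 note: score derived from kinetic fluorescence span divided by baseline fluorescence per well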
CRFBP-R2 block = CRF-BP/CRF-R2 complex antagonism. HEK293 CRF-R2/CRF-BP, CRF-induced calcium fluorescence. inhibition, % at 11.8 µM. actives 0.59% (n = 350,000). AID 588475;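 active = inhibition of the ligand-induced calcium signal above about 50% at the single tested concentration, limit read from the data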
TMEM16A reconf = reconfirmed blocker of mouse TMEM16A calcium-activated chloride channel | shares compounds with TMEM16A inh | HEK293 TMEM16A/YFP-H148Q, iodide quench fluorescence; ionomycin added to raise cell calcium | inhibition, % at 10 µM | actives 39% (n = 2,300) | AID 652189;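 active = mean duplicate percent inhibition, scaled so buffer wells are 0 and the reference blocker 100, over three buffer SD above buffer mean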
HEK293 Ca mobil = counter-screen for TMEM16A inhibitors: effect on calcium mobilization; actives 2% (n = 2,300); AID 652231; TMEM16A/YFP HEK293, Fluo4 calcium mobilization; calcium response (% of ionomycin), % at 10 µM; shares compounds with TMEM16A inh;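 active = duplicate-averaged calcium signal over 20% of the ionomycin maximum, relative to buffer baseline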;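 note: each well's signal is peak minus trough fluorescence divided by its pre-addition baseline; 0% = buffer wells and 100% = ionomycin wells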
YFP-HEK293 quench = counter-screen for TMEM16A inhibitors: effect in parental YFP-HEK293 cells; shares compounds with TMEM16A inh; iodide YFP quench, ionomycin; YFP ratio F(max-min)/F0 at 10 µM; 2,300 tested, under 10 active;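 active = yellow fluorescent protein signal ratio exceeding the buffer control mean by over 5 SD of those controls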;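 note: ratio is mean of duplicate wells from kinetic YFP trace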
ClC-1 rat inh = rat ClC-1 inhibition, TMEM16A specificity screen; shares compounds with TMEM16A inh; 2,300 tested, under 10 active; ratio percent, % at 10 µM; CHO ClC-1-YFP, iodide influx fluorescence quench; iodide control reads 0, buffer control 100;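 active = duplicate-mean ratio percent above the mean of iodide-only control wells, which defines zero, plus 5 of their SD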;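 note: higher percent means stronger block of ClC-1 iodide influx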
Numbers without * were called inactive; i = inactive; . = no result given. This is a sample that favours compounds with a hit; in the whole collection about 2.4% have one here.

SMILES	cardiac RTF act	CRFR2-BP ag	Cardiac RTF inh	ANO1 activ	TMEM16A inh	CRFBP-R2 block	TMEM16A reconf	HEK293 Ca mobil	YFP-HEK293 quench	ClC-1 rat inh
CN(C)/C=N/c1ncn(-c2ncc(C(F)(F)F)cc2Cl)n1	-4	0	1	i	i	3	.	.	.	.
C=CCn1c(O)c2ccc(C(=O)N=NC(=O)COc3ccc(OC)cc3)cc2c1O	-3	-1	3	i	i	-4	.	.	.	.
COc1cccc(CNc2cnc3ccccc3c2)c1O	-2	2	0	i	25*	-15	26%*	i	-0.94	-13
OCC1(Cc2ccccc2)CCN(Cc2cnc(-c3cccc4ccccc34)nc2)CC1	-1	0	-8	i	i	1	.	.	.	.
CCN(c1ccccc1)S(=O)(=O)c1c(C)noc1C	3	-2	4	i	.	7	.	.	.	.
O=C(Nc1nc(-c2ccc(S(=O)(=O)N3CCCCCC3)cc2)cs1)c1cccs1	0	1	-6	i	i	-41	.	.	.	.
COc1ccc(/C=N/Nc2nnc(Cc3ccccc3)c(=O)[nH]2)cc1	-2	2	-20	i	i	-1	i	i	-0.36	-4
COc1ccccc1NC(=O)C1CC(O)CN1C(=O)Oc1ccccc1 (configuration not stated)	0	0	-6	i	i	7	.	.	.	.
Cc1cc(N=Nc2ccccc2C(=O)O)c(C)c(C)c1O	-10	-1	-1	i	i	11	53%*	i	-1.2	-18
CN(c1ccc(C(=O)Nc2ccccc2C(F)(F)F)cc1)S(C)(=O)=O	-3	2	-10	i	i	-6	.	.	.	.
Cc1cc(C)c(S(=O)(=O)c2ccccc2C)c(SCC(C)C)n1	1	-1	-2	i	100*	28	i	i	-1.3	-6
CCOC(=O)n1cnc2nc(N)nc(SC)c21	-6	0	-4	i	.	5	.	.	.	.
Cc1cc(C)c2cc3c(N)c(C(=O)Nc4c(C)[nH]c(=O)[nH]c4=O)sc3nc2c1	7	-1	-1	i	i	2	i	28%*	-1.1	10
Cc1cc(=O)oc2cc(OCC(=O)OCC(=O)N3CCc4ccccc43)ccc12	-1	0	-4	i	25*	-1	i	i	-1.3	2
COc1cc(/C=C2\N=C(c3ccccc3)OC2=O)ccc1OC(C)=O	-4	0	-6	i	i	-8	.	.	.	.
COc1ccc(C2SCC(=O)N2CCCN(C)C)cc1 (configuration not stated)	-6	0	-8	i	25*	-20	i	i	-0.86	-4
CCOC(=O)c1ccc(NC(=O)CNNC(=O)COc2ccccc2C)cc1	-3	1	-9	i	.	-10	.	.	.	.
COc1ccccc1N1CCN(C(c2ccccc2Cl)c2nnnn2C(C)(C)C)CC1 (configuration not stated)	-2	1	-4	i	100*	5	25%*	i	-1.3	-20
COCc1c(C(=O)OCC(=O)c2c(N)n(CC(C)C)c(=O)n(C)c2=O)oc2ccccc12	-5	4	-7	i	25*	-38	i	i	-1.2	-12
CCc1cc(C(=O)c2ccc(OC)cc2)c(NC(=O)CC(C)(C)CC(=O)O)s1	7	0	0	i	i	-9	.	.	.	.
OCCN1CCN(C(=S)Nc2ccc(Oc3ccccc3)cc2)CC1	-9	4	-2	i	i	-6	.	.	.	.
Cc1cccc(Oc2coc3cc(OC(=O)c4cc5ccccc5oc4=O)ccc3c2=O)c1	4	0	-5	i	i	10	.	.	.	.
COc1ccc(CCNS(=O)(=O)c2ccc(OC)cc2)cc1	10	1	-4	i	25*	10	i	i	-0.78	-5
O=C(NCc1ccccc1CN1CCCC1)c1cccc(S(=O)(=O)N2CCOCC2)c1	5	1	-2	i	.	13	.	.	.	.
Cc1cc(C(=O)NCC(=O)OCC(=O)Nc2ccc(OC(F)F)cc2)ccc1[N+](=O)[O-]	8	0	-5	i	25*	6	i	i	-1.2	-2
SMILES	cardiac RTF act	CRFR2-BP ag	Cardiac RTF inh	ANO1 activ	TMEM16A inh	CRFBP-R2 block	TMEM16A reconf	HEK293 Ca mobil	YFP-HEK293 quench	ClC-1 rat inh
CC(C)(C)c1ccc(C(=O)Nc2ccc(Oc3cccnc3)nc2)cc1	.	-1	.	i	100*	-16	31%*	i	-0.86	-7
Cc1ccccc1-n1c(=O)c(C#N)cc2c(=O)n3ccccc3nc21	1	1	-8	i	100*	4	i	i	-0.93	-4
Cn1c(-c2ccc(C#N)cc2)c(C#Cc2ccccc2)c2ccccc21	-3	0	-7	.	.	5	.	.	.	.
CCc1ccc(C(=O)OCC(=O)c2c(N)n(CC(C)C)c(=O)n(C)c2=O)cc1	1	0	-6	i	25*	-28	i	i	-0.88	-10
COc1ccccc1-c1ccc(SCc2ccc(C)cc2)nn1	-5	4	-18	i	25*	42	i	i	-0.88	-10
Oc1ccc(-c2[nH]ncc2-c2ccc(Cl)cc2)c(O)c1	1	1	6	i	25*	-2	i	i	-1.4	-3
Cc1c(Cl)cccc1NC(=S)NNc1ncc(C(F)(F)F)cc1Cl	0	20	-3	i	25*	-18	40%*	i	-1.2	-13
COc1cc(CC(=O)OCC(=O)N2C(C)CCCC2C)cc(OC)c1OC (configuration not stated)	9	5	-9	i	i	12	.	.	.	.
CC(C)CCN(C(=S)Nc1cccc(C(F)(F)F)c1)C(C)c1ccccn1 (configuration not stated)	-1	-1	1	i	25*	1	i	i	-0.91	-2
COC(=O)c1nn(-c2ccccc2)c(Sc2ccc(Br)cc2)c1/C=N/O	-3	-1	-1	i	i	-15	.	.	.	.
COc1ccc2cc(C(=O)NCCO)sc(=O)c2c1OC	9	-1	2	i	25*	-14	i	i	-1.1	-11
